# The sample as a whole holds a higher share of hits than the screen did.
# RECQ1 inh: qHTS Assay for Inhibitors of RecQ-Like Dna Helicase 1 (RECQ1). ATP-dependent DNA helicase Q1 (Homo sapiens), P46063. RECQ1 DNA unwinding, red fluorescence kinetic read. Potency, µM (top dose mostly 57.3 µM), without a hit: at the highest dose activity, negative = inhibition, actives largely listed as inhibitors. 240,000 tested, 0.54% active. AID 2549, 2010;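 note: plate controls were vehicle for no effect and no enzyme for full effect; nearly all actives have a fitted effect of over 30% in size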
#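 50 nM RECQ1T1 preincubated 15 min with compound in Tris pH 8.0 buffer with MgCl2, DTT, Tween-20 and 2.5 ug/ml poly(dI-dC); started with 200 nM TAMRA/BHQ-2 forked duplex and 2 mM ATP. Unwinding read as fluorescence (525/598 nm), two reads 2 h apart.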
# APEX1 inh: qHTS Assay for Inhibitors of the Human Apurinic/apyrimidinic Endonuclease 1 (APE1). 350,000 tested, 0.35% active. DNA repair nuclease/redox regulator APEX1 (Homo sapiens), P27695. recombinant APE1, TAMRA/BHQ-2 abasic DNA cleavage fluorescence. AID 2517, 2012. Potency, µM (series often up to 65.8 µM), without a hit: at the highest dose activity change, negative = inhibition, actives largely listed as inhibitors;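 note: plate controls were vehicle for no effect and reference inhibitor for full effect; nearly all actives have a fitted effect of over 55% in size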
#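 APE1 at 0.75 nM final was preincubated with compound 15 min at room temperature, then 50 nM double-stranded THF abasic-site substrate (5'-TAMRA/3'-BHQ-2) was added. Fluorescence (ex 525/em 598 nm) was read kinetically; third-minus-first read gave activity.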
# JMJD2E inh: qHTS Assay for Inhibitors of Human Jumonji Domain Containing 2E (JMJD2E) | Lysine-specific demethylase 4E (Homo sapiens), B2RXH2 | JMJD2E catalytic domain, FDH-coupled NADH fluorescence (FDH is formaldehyde dehydrogenase) | Potency, µM (titrated, usually from 57.1 µM), for inactives: at the top dose activity change, negative = inhibition, most hits filed as inhibitors | 230,000 tested, 1.6% active; active = well fitted inhibition curve with a large enough effect, not every such curve was filed as active; inconclusive = small, poorly fitted or top-dose-only effect, or another doubt; inactive = no such curve, though single readings can be large or run the other way;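 note: 0% = wells with enzyme and -100% = buffer wells without enzyme; nearly all actives have a fitted effect of over 50% in size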
# Target sequence (B2RXH2 1-337 limits assumed): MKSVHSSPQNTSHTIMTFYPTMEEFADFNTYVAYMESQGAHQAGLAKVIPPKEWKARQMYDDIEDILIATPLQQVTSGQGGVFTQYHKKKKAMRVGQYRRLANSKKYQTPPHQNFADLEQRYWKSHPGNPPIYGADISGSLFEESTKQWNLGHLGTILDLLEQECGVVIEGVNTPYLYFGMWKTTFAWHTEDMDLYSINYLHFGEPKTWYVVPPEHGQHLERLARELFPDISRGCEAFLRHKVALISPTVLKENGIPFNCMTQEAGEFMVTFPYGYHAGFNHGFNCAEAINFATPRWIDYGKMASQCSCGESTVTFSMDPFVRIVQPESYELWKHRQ
# L3MBTL1 inh: qHTS Assay for the Inhibitors of L3MBTL1. AlphaScreen L3MBTL1–H3K9me1 peptide binding. Lethal(3)malignant brain tumor-like protein 1 (Homo sapiens), Q9Y468. Potency, µM (top dose mostly 57.1 µM), inactives show top-dose activity, negative = inhibition, actives largely listed as inhibitors. 230,000 tested, 0.66% active; note: nearly all actives have a fitted effect of over 60% in size
#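 AlphaScreen proximity signal between nickel-chelate acceptor and streptavidin donor beads (final 10 ug/mL) reports binding of 50 nM L3MBTL1 to 75 nM biotin-H3 K9me1 peptide; complex incubated with compounds 30 min at room temperature; cefsulodin titration as control.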
# BLM inh: qHTS Assay for Inhibitors of Bloom's syndrome helicase (BLM); recombinant BLM DNA unwinding, fluorescence dequenching; Potency, µM (highest dose often 56.1 µM), inactives show at the top dose activity change, negative = inhibition, actives largely listed as inhibitors; 350,000 tested, 0.2% active;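 note: plate controls were vehicle for no effect and no enzyme for full effect; nearly all actives have a fitted effect of over 35% in size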
# GoLoco inh red: qHTS Assay for Inhibitors of RGS12 GoLoco Motif Activity (Red Fluorophore) | 230,000 tested, 0.44% active | Potency, µM (series often up to 61.6 µM), without a hit: top-dose activity, negative = inhibition, most hits filed as inhibitors | AID 880, 2007 | Guanine nucleotide-binding protein G(i) subunit alpha-1 (Homo sapiens), P63096 | Gai1:RGS12 GoLoco peptide FP, rhodamine, 10 min; active = well fitted inhibition curve with a large enough effect, not every such curve was filed as active; inactive = no such curve, though single readings can be large or run the other way; note: nearly all actives have a fitted effect of over 30% in size
# Target sequence (P63096 whole entry, looked up): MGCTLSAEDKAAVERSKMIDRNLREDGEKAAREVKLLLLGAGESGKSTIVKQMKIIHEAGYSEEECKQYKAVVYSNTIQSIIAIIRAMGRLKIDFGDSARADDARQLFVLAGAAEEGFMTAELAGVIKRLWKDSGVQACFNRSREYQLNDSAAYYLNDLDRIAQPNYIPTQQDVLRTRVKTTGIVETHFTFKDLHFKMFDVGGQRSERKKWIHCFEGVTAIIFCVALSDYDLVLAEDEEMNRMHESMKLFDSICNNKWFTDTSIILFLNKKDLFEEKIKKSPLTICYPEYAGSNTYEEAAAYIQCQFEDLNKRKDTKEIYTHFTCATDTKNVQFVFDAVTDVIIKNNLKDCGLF
# An asterisk follows results filed as active; i = inactive; ? = inconclusive; . = not tested or not shown; ! = not confirmed by another sample; [ ] = another dose, or the depositor's remark. Unless noted, calls come from the whole dose curve; as a rule, active = well fitted curve in the direction sought with a large enough effect; inconclusive = small, poorly fitted or top-dose-only effect, or another doubt; inactive = no such curve, though single readings can be large; an effect the other way counts as inactive or inconclusive. Unless noted, % is set by controls: 0 for no effect and ±100 for the full control effect; potency is the fitted concentration of half-maximal effect.
SMILES,RECQ1 inh,APEX1 inh,JMJD2E inh,L3MBTL1 inh,BLM inh,GoLoco inh red
NC(=O)c1ccc(N=Cc2ccc([N+](=O)[O-])s2)cc1,?,?,22.4µM*,12.6µM*,-3.3%,6.4%
Cc1ccc(NC(=O)Cn2nnc(C(=O)NCCc3ccccc3)c2N)cc1,.,.,.,.,-10.2%,.
Cc1cccc(CSc2nnc3[nH]c(=O)cc(-c4ccccc4)n23)c1,.,.,.,.,-3.2%,.
C/C(CC(=O)N1CCN(C=O)CC1)=N\NC(=O)c1cc2ccccc2cc1O,28.2µM*,-7.7%,28.2µM*,9.0%,-8.1%,14.0%
Cc1ccc(NC(=O)CN2C(=O)N/C(=C/c3ccc(C)o3)C2=O)cc1,-7.0%,-11.1%,?,-3.1%,-6.8%,3.0%
Cc1c(Br)c(=O)oc2c(Br)c(O)ccc12,1.7%,?,?,-29.3%,9.4%,-0.7%
CC[C@]1(O)C[C@@H]2CN(CCc3c([nH]c4ccccc34)[C@@](C(=O)OC)(c3cc4c(cc3OC)N(C)C3[C@]45CCN4CC=C[C@](CC)(C45)[C@@H](OC(C)=O)[C@]3(O)C(=O)OC)C2)C1 (stereo partly drawn),-14.4%,0.5%,.,.,.,29.5%
O=C(O)c1cccc(-n2sc3ccccc3c2=O)c1,.,-6.9%,.,-5.2%,.,.
Cc1cc(C)n(Cc2ccc(C(=O)N/N=C/c3ccc(-c4ccc([N+](=O)[O-])cc4)o3)o2)n1,.,2.67µM*,.,.,15.8µM*,.
Cc1ccc2c(c1)sc(C)[n+]2CCCS(=O)(=O)[O-],4.3%,1.5%,-3.9%,.,-1.2%,133.6%
O=C(CSc1nnc(CNC(=O)c2c(F)cccc2F)o1)NCc1ccco1,.,10.6µM*,.,.,-10.8%,.
COc1c(O)cccc1/C=N/NC(=O)Cn1ccnc1C,5.8%,2.9%,10µM*,?,0.2%,4.3%
CC(=O)c1c(C)oc2ccc(N(C(=O)Oc3ccccc3)S(=O)(=O)c3ccccc3)cc12,.,.,.,.,-6.3%,.
CCCCCCCCCCCC1=C(O)C(=O)C=C(O)C1=O,-11.9%,?,20µM*!,.,-6.5%,10.0%
O=C1C(Cl)=C(NC2CCc3ccccc32)C(=O)c2ncccc21 (stereo not drawn),11.2µM*,?,5.01µM*,.,2.51µM*,-7.3%
COc1ccc(CCN(C)CCCOc2ccc(S(=O)(=O)c3[nH]c4ccccc4c3C(C)C)cc2)cc1OC,-16.8%,-9.8%,25.1µM*,.,-3.0%,0.4%
Cc1ccc(N(CC(=O)Nc2ccc(C)c(F)c2)S(=O)(=O)c2c(C)n[nH]c2C)cc1,.,.,.,.,-8.0%,.
Cc1ccc(C)c(S(=O)(=O)Nc2cc(SCC(=O)O)c(O)c3ccccc23)c1,0.0%,-11.6%,12.0%,?,15.8µM*,-0.3%
Oc1ccc(/C=N/Nc2ccnc3cc(Cl)ccc23)c(O)c1O,.,-9.6%,.,.,-26.5%,.
COC(=O)c1ccc(NC(=O)CCc2c(C)nc3c(c(C)nn3C(C)(C)C)c2C)cc1,.,.,.,.,-8.8%,.
O=C(O)CSc1cc(NS(=O)(=O)c2cccc([N+](=O)[O-])c2)c2ccccc2c1O,-15.1%,-4.8%,?,?,17.8µM*,-18.1%
CCOC(=O)c1c(N)n(-c2ccc(N)cc2)c2nc3ccccc3nc12,1.0%,8.0%,17.8µM*,-2.8%,-6.9%,8.9%
O=C(Nc1ccccc1)c1ccc(CSc2ncccn2)cc1,-4.2%,-3.6%,0.8%,-3.4%,-3.0%,2.24µM*
COc1ccc(-c2nc3c(c4c2C[C@H](c2ccccc2)OC4)CN(S(=O)(=O)c2ccc(C)cc2)CC3)c(C)c1,i[11.5 µM],-3.9%[12.4 µM],9.4%[11.4 µM],.,-5.2%[12.4 µM],2.7%[14.2 µM]
Cc1ccc(-n2c(C)cc(/C=C3\NC(=O)NC3=O)c2C)c(C)c1,-1.5%,-3.8%,25.1µM*,-7.1%,-7.6%,10.7%
SMILES,RECQ1 inh,APEX1 inh,JMJD2E inh,L3MBTL1 inh,BLM inh,GoLoco inh red
O=C(O)c1cccc(Cn2c(Cl)c(/C=N/NC(=O)c3ccccc3)sc2=O)c1,-10.1%,2.7%,-10.9%,-4.3%,0.7%,16.4%
Cc1cccc(C(=O)Nc2nnc(S(=O)(=O)N(C)Cc3ccc(Cl)cc3)s2)c1,.,.,.,.,-4.6%,.
O=C(/C=C\c1ccc(O)c(O)c1)O[C@@H](Cc1ccc(O)c(O)c1)C(=O)O,-15.8%,2.51µM*,4.47µM*,.,-0.9%,10µM*
CCCS(=O)(=O)N1CC(=O)N(c2cc(C)ccc2C)C(C)(C(=O)NC2CCCCCC2)C1 (stereo not drawn),.,.,.,.,-0.4%,.
COc1ccc(C)cc1S(=O)(=O)Nc1ccccc1,-5.0%,-0.6%,-5.1%,.,-2.3%,-9.7%
COc1cccc(/C=N/n2c(-c3n[nH]c4c3CCC4)n[nH]c2=S)c1O,10.1%,-2.4%,31.6µM*,10.8%,-8.0%,-1.5%
CC(C)(C)n1ncc2c(=O)n(Cc3c(Cl)cccc3Cl)cnc21,.,-1.0%,.,.,.,.
O=c1[nH]c(SCc2c(F)cccc2Cl)nc2c1CCCC2,.,.,.,.,-5.5%,.
CCCCOC(=O)c1cccc(NC(=O)/C=C/c2ccccc2Cl)c1,.,.,.,.,-8.9%,.
Cc1cccc(C)c1Nc1c(-c2ccc(Cl)s2)nc2ncccn12,.,.,.,.,-4.6%,.
O=C1/C(=C\c2ccco2)SC(=S)N1c1ccccc1,8.0%,22.4µM*,20µM*,?,-1.3%,70.2%
COc1ccc(CCNCC(O)c2ccccc2)cc1 (stereo not drawn),8.7%,-7.1%,7.94µM*,6.5%,-0.9%,2.5%
O=C(O)c1cc2c(cc1S(=O)(=O)O)[C@H]1[C@@H](C3[C@H]2[C@@]2(Cl)C(Cl)=C(Cl)C3(Cl)C2(Cl)Cl)[C@]2(Cl)C(Cl)=C(Cl)C1(Cl)C2(Cl)Cl (stereo partly drawn),.,.,.,.,.,-20.7%[14.2 µM]
NC(=O)c1cccc(-c2noc(-c3ccccc3C(F)(F)F)n2)c1,.,1.8%,.,.,.,.
CCc1ccc2c(O)c3c(cc2c1C(=O)OC)C(=O)c1c(O)ccc(O)c1C3=O,-7.4%,?,2.82µM*,.,-11.1%,37.9%
COc1ncc2nc(-c3ccccc3)c(=O)n(-c3ccccc3)c2n1,-3.1%,-6.5%,.,.,1.7%,1.2%
O=C(O)c1ccccc1C1=Nc2ccc(O)cc2Oc2cc(O)ccc21,-1.6%,-5.3%,5.8%,?,-3.1%,25.1µM*

# From PubChem
